Data from PubChem BioAssay (NCI).
“And” between values parts separate entries of the source, which are not always exact repeats. Equal values may be shown once. This is part of a sample that, as a whole, favours compounds with a hit. Of some 83,000 tested, about 20% had one in any assay.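 Single-concentration screen, 48 h exposure, 96-well plates. Endpoint: percent growth. Below 10 = active.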 The source made the active and inactive calls. Where a SMILES comes first, the peptide text is derived from it. The star is where a group is joined. Trt = c1ccc(C(c2ccccc2)(c2ccccc2)*)cc1; Cbz = O=C(OCc1ccccc1)*

Assays:
Experiment in all cases: NCI-60 one-dose screen, 48 h (100 = growth as untreated, 0 = no growth, -100 = all killed)
Details in all cases: 10 µM unless noted
NCI-H23 lung = test system: NCI-H23 lung
NCI-H226 lung = test system: NCI-H226 lung
NCI-H322M lung = test system: NCI-H322M lung
HOP-62 NSCLC = test system: HOP-62 NSCLC
NCI-H460 lung = test system: NCI-H460 lung
HOP-92 NSCLC = test system: HOP-92 NSCLC
A549/ATCC NSCLC = test system: A549/ATCC NSCLC
786-0 renal = test system: 786-0 renal
COLO 205 colon = test system: COLO 205 colon
DU-145 prostate = test system: DU-145 prostate
K-562 leukemia = test system: K-562 leukemia
MALME-3M melanoma = test system: MALME-3M melanoma
MDA-MB-231 breast = test system: MDA-MB-231 breast
RXF 393 renal = test system: RXF 393 renal
SF-268 CNS = test system: SF-268 CNS
SF-295 CNS = test system: SF-295 CNS
SF-539 CNS = test system: SF-539 CNS
UACC-257 melanoma = test system: UACC-257 melanoma
M14 melanoma = test system: M14 melanoma
NCI-H522 lung = test system: NCI-H522 lung

| SMILES | growth (NCI-H23 lung) | growth (NCI-H226 lung) | growth (NCI-H322M lung) | growth (HOP-62 NSCLC) | growth (NCI-H460 lung) | growth (HOP-92 NSCLC) | growth (A549/ATCC NSCLC) | growth (786-0 renal) | growth (COLO 205 colon) | growth (DU-145 prostate) | growth (K-562 leukemia) | growth (MALME-3M melanoma) | growth (MDA-MB-231 breast) | growth (RXF 393 renal) | growth (SF-268 CNS) | growth (SF-295 CNS) | growth (SF-539 CNS) | growth (UACC-257 melanoma) | growth (M14 melanoma) | growth (NCI-H522 lung) |
| --- | --- | --- | --- | --- | --- | --- | --- | --- | --- | --- | --- | --- | --- | --- | --- | --- | --- | --- | --- | --- |
| COC(=O)C(CSC(c1ccccc1)(c1ccccc1)c1ccccc1)NC(=O)C(CC(N)=O)NC(=O)OCc1ccccc1 (stereo not drawn) (Cbz-Asn-Cys(Trt)-OMe; configuration not given here) | 65.4% (inactive) | 71.4% (inactive) | 30.8% (inactive) | 41.4% (inactive) | 31.2% (inactive) | 55.7% (inactive) | 41.4% (inactive) | 30.7% (inactive) | -50.8% (active) | 13.4% (inactive) | 25.4% (inactive) | 27.1% (inactive) | 12.5% (inactive) | 34.1% (inactive) | 18% (inactive) | 20.1% (inactive) | -22% (active) | 59.1% (inactive) | -57.4% (active) |  |
| CCCCCCCCCCCCCCCCN(CC)CC | -93.1% (active) | -65.9% (active) | 14.5% (inactive) | -54.4% (active) | 1.87% (active) | -67.9% (active) | -69.5% (active) | -86.1% (active) | -62.5% (active) | -48.4% (active) | -73.5% (active) | -90.3% (active) | -86.9% (active) | -86.2% (active) | -34.8% (active) | -92.9% (active) | -98.2% (active) | -51.9% (active) | -16.9% (active) |  |
| O=[N+]([O-])c1ccc(N=Nc2ccc(O)cc2O)cc1 | 55.1% (inactive) | 60.6% (inactive) | 84.8% (inactive) | 93.6% (inactive) | 66% (inactive) | -18.1% (active) | 62.6% (inactive) | 51.3% (inactive) | 41.4% (inactive) | 83.2% (inactive) | 20.6% (inactive) | 72.5% (inactive) | 47.4% (inactive) | 20.6% (inactive) | 78% (inactive) | 50.6% (inactive) | 37.7% (inactive) | 43.7% (inactive) | 51.3% (inactive) |  |
| O=C(Oc1cccc2cccnc12)c1ccccc1 | 94.3% (inactive) and 103% (inactive) | 110% (inactive) and 102% (inactive) | 107% (inactive) and 117% (inactive) | 98.8% (inactive) and 106% (inactive) | 87.1% (inactive) and 109% (inactive) | 91% (inactive) and 110% (inactive) | 100% (inactive) and 103% (inactive) | 100% (inactive) and 107% (inactive) | 84.8% (inactive) and 106% (inactive) | 92.9% (inactive) and 107% (inactive) | 48.5% (inactive) | 89.8% (inactive) and 99% (inactive) | 84.5% (inactive) and 104% (inactive) | 99.5% (inactive) and 108% (inactive) | 87.1% (inactive) and 102% (inactive) | 97.5% (inactive) and 98.7% (inactive) | 97.9% (inactive) and 106% (inactive) | 86% (inactive) and 96.8% (inactive) | 83.2% (inactive) and 96.9% (inactive) |  |
| O=C1c2ccccc2C(=O)c2sc(Nc3ccc(Cl)cc3)nc21 | -53.2% (active) | 1.07% (active) | 78% (inactive) | 55.4% (inactive) | 87.7% (inactive) | 59.1% (inactive) | 71.8% (inactive) | 60.9% (inactive) | 82.9% (inactive) | -78.3% (active) | 4.83% (active) | -79.6% (active) | 6.43% (active) | 17% (inactive) | 42% (inactive) | 98.4% (inactive) | 2.24% (active) | -16% (active) | -2.34% (active) |  |
| C[N+](C)=c1ccc2nc3c(cc(NCCCNc4cc5oc6cc(=[N+](C)C)ccc-6nc5c5ccccc45)c4ccccc43)oc-2c1 | -56.1% (active) | 73.2% (inactive) | 25.3% (inactive) | 44.4% (inactive) | -56.2% (active) | 59% (inactive) | 20.5% (inactive) | -68.5% (active) | -64.9% (active) | -100% (active) | -0.99% (active) | 35.6% (inactive) | -36.2% (active) | 58.2% (inactive) | 55% (inactive) | 45% (inactive) | -9.59% (active) | 65.1% (inactive) | 28.9% (inactive) |  |
| Cc1ccc(NS(=O)(=O)c2ccc(C)cc2)cc1 | 100% (inactive) and 98.2% (inactive) | 95.9% (inactive) and 88.6% (inactive) | 102% (inactive) and 91.5% (inactive) | 98.5% (inactive) and 92.7% (inactive) | 107% (inactive) and 106% (inactive) |  | 88.1% (inactive) and 107% (inactive) | 100% (inactive) and 99.3% (inactive) | 111% (inactive) and 103% (inactive) | 101% (inactive) and 104% (inactive) | 85.7% (inactive) and 101% (inactive) | 105% (inactive) and 101% (inactive) | 103% (inactive) and 107% (inactive) | 103% (inactive) and 96.1% (inactive) | 97.8% (inactive) and 93.1% (inactive) | 95.5% (inactive) and 93.4% (inactive) | 111% (inactive) and 101% (inactive) | 89.8% (inactive) and 77.2% (inactive) | 98% (inactive) and 99.2% (inactive) | 97.9% (inactive) and 77.9% (inactive) |
| CC(=O)ON=C1C=CC(=C(C#N)c2ccccc2)C=C1 | 91.7% (inactive) | 66.8% (inactive) | 94.8% (inactive) | 55.1% (inactive) | 4.7% (active) |  | 32.2% (inactive) | 15.4% (inactive) | 90.6% (inactive) | 1.67% (active) | 28.1% (inactive) | 83.3% (inactive) | 13.9% (inactive) | 35.5% (inactive) | 14.1% (inactive) | 39.8% (inactive) | 24.5% (inactive) | 30.5% (inactive) | 22.2% (inactive) | -24.2% (active) |
| COc1ccccc1OC(=O)Oc1ccccc1OC | 101% (inactive) and 95.5% (inactive) | 99.7% (inactive) and 106% (inactive) | 94.3% (inactive) and 99.5% (inactive) | 120% (inactive) and 100% (inactive) | 108% (inactive) and 104% (inactive) | 108% (inactive) and -0.941% (active) | 90.1% (inactive) and 109% (inactive) | 103% (inactive) and 96.6% (inactive) | 123% (inactive) and 104% (inactive) | 112% (inactive) and 96% (inactive) | 125% (inactive) and 104% (inactive) | 94.8% (inactive) and 98.5% (inactive) | 103% (inactive) and 107% (inactive) | 102% (inactive) and 113% (inactive) | 111% (inactive) and 94.9% (inactive) | 106% (inactive) and 103% (inactive) | 121% (inactive) and 103% (inactive) | 97.6% (inactive) and 115% (inactive) | 103% (inactive) and 99.7% (inactive) |  |
| O=C1c2cccnc2-c2nccc3c2c1nc1cc(Br)ccc13 | -78.4% (active) and -66.2% (active) | -43.8% (active) and -48.5% (active) | -99.2% (active) and -89.2% (active) | -68.6% (active) and -85.7% (active) | -52.9% (active) and -78.6% (active) | -17.1% (active) and -72.6% (active) | -65.9% (active) and -81% (active) | -86.6% (active) and -85.6% (active) | -85.6% (active) and -85% (active) | -88.9% (active) and -99.9% (active) | -87.4% (active) and -25.6% (active) | 8.18% (active) | -9.52% (active) and -58% (active) | -51.7% (active) and -90.9% (active) | -1.91% (active) and -63.6% (active) | 0% (active) and -84.3% (active) | -87.2% (active) and -90.5% (active) | -78.4% (active) and -83.7% (active) | -77.1% (active) |  |
| CCOC(=O)c1c(C)[nH]c(CO)c1C | 99.1% (inactive) | 114% (inactive) | 94.9% (inactive) | 93.9% (inactive) | 110% (inactive) | 101% (inactive) | 90.7% (inactive) | 106% (inactive) | 104% (inactive) | 101% (inactive) | 101% (inactive) | 91.1% (inactive) | 104% (inactive) | 134% (inactive) | 96.7% (inactive) | 95.1% (inactive) | 104% (inactive) | 94.2% (inactive) | 95.5% (inactive) |  |
| Cn1c2c(c3ccccc31)CCN1C[C@@H]3CCCC[C@H]3C[C@@H]21 | 14.4% (inactive) | 32.3% (inactive) | 6.3% (active) | 40.7% (inactive) | 0.684% (active) | 33.4% (inactive) | 23.1% (inactive) | -12.7% (active) | -59.2% (active) | -49% (active) | 12.9% (inactive) | 3.28% (active) | 28.5% (inactive) | -24.4% (active) | 16.1% (inactive) | -30.1% (active) | -1.74% (active) | 55.4% (inactive) | -59.3% (active) |  |
